In PubChem BioAssay AID624330 (Southern Research Specialized Biocontainment Screening …, 2012) one finds inhibition data, which are given here for 27 compounds.

About 2,100 (0.62%) of roughly 340,000 compounds were called active. The list is a sample of the results. Potency and affinity values are given separately. Values without a mark were called inactive.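 Rule for the calls: active = first-screen hits whose inhibition reached a set limit at any dose in the follow-up dose series; inconclusive = inhibition above the set first-screen limit but never retested; inactive = the rest.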

Chain of Rac GTPase-activating protein 1 (Homo sapiens) (Q9H0H5 whole entry, looked up): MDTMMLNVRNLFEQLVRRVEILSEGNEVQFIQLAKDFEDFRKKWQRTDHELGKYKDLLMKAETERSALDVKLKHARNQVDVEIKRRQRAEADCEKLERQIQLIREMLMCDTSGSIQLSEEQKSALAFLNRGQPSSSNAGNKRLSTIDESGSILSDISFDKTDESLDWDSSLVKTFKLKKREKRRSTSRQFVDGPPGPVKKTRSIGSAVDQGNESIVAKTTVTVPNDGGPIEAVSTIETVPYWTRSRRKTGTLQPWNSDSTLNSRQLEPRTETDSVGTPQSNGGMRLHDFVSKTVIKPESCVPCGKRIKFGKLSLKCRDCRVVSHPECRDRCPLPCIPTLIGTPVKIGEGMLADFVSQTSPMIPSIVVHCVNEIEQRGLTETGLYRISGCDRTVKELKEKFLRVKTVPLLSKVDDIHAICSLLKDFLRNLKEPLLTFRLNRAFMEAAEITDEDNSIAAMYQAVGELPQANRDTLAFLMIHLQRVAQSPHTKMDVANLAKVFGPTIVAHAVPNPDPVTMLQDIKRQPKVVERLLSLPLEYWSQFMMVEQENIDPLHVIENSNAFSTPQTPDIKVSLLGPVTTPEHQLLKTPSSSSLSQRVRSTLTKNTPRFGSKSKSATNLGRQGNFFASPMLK

The assay has as its target Rac GTPase-activating protein 1 (Homo sapiens) (UniProt Q9H0H5). Briefly: MgcRacGAP GTPase-activating activity inhibitors, confirmation, biochemical, ADP Hunter fluorescence, primary and confirmatory (AID 624330).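 Note: fluorescence reports GDP produced by GAP-driven GTP hydrolysis.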 The settings on record: MgcRacGAP-stimulated Rac1 GTP hydrolysis, at 30 µM, active compounds read high, GST-tagged Rac1 F28L mutant substrate.
What is called inhibition is the relative decrease from the control value, in per cent. Regarding `CC(C)CN1CC(Br)C(=O)NC1=O` (configuration not stated), the inhibition is 4.9%. The figure for `COc1ccc(CCNC(=S)Nc2ccccc2)cc1` is 12.5%; for `COc1ccc(C)cc1NC(=O)C(=O)N/N=C(\C)CC(=O)Nc1cccnc1` it is -2.35%; for `N#CCC(=N)N1CCN(c2ccc(F)cc2)CC1` it is 1.28%. The figure for `CN(C(=O)OC(C)(C)C)[C@H](Cc1ccccc1)C(=O)N[C@H]1CCCCNC1=O` is 4.78%. To `CCS(=O)(=O)c1ccc(O)c(NC(=O)/C=C/c2ccccc2)c1` belongs 5.42%; to `Cc1cc(NC(=O)/C=C/c2ccccc2)c(C(C)C)cc1O`, 12.2%.

Turning to `CCC1(c2ccccc2)NC(=O)N(CC(=O)N(CC(=O)Nc2ccccc2C(F)(F)F)Cc2ccco2)C1=O` (configuration not stated), the inhibition is 1.52%. To `COc1ccc(C)cc1NC(=O)c1cc(S(=O)(=O)N2CCOCC2)cn1C` belongs 10.3%; to `CCOC(=O)C1CCN(C(=O)COC(=O)c2oc3ccccc3c2C)CC1`, 7.79%. As for `CCOC(=O)N/N=C/c1ccc(OC)c(O)c1`, the inhibition is 18.6%. To `COc1cc(/C=N/NC(=O)c2cccc(C(=O)N/N=C/c3ccc(O)c(OC)c3)n2)ccc1O` belongs 9.56%.

Consider `COc1ccc(/C=N/NC(=O)c2cccc(C(=O)N/N=C/c3ccc(OC)c(OC)c3)n2)cc1OC`, for which the inhibition is 5.53%.

`COc1ccc(/C=N/NC(=O)c2ccc(=O)[nH]n2)cc1OC`: the inhibition was 8.66%. For the compound `CC(C)NC(=O)c1cc2n(n1)C(C(F)(F)F)CC(c1ccco1)N2` (configuration not stated), the inhibition was 5.2%. To `C=CCn1c(SCC(=O)NCCOC)nnc1-c1cc2c(s1)CCC(CC)C2` (configuration not stated) belongs 7.45%; to `O=C1c2cc([N+](=O)[O-])ccc2-c2ncccc21`, -4.67%; to `Cn1c(=O)[nH]c(=O)c2c1nc(Sc1ccccc1)n2CCc1ccccc1`, 0.88%. The figure for `CCC(C)(O)c1[nH]c2ccc(C(F)(F)F)cc2c1C` (configuration not stated) is 5.14%; for `O=C1c2ccccc2C(=O)c2c(NCc3cccnc3)cccc21` it is 1.26%; for `O=C1c2ccccc2C(=O)c2c(Nc3ccc(CCO)cc3)ccc(O)c21` it is 15.2%. The figure for `CN1C(=O)c2cccc(NCCCCCCN3C(=O)c4ccccc4C3=O)c2C1=O` is 5.81%; for `CNc1cccc2c1C(=O)c1ccccc1C2=O` it is 6.76%; for `OCCNCCO` it is -1.48%. Consider `CN1C(=O)c2cccc(NCCCN3C(=O)c4ccccc4C3=O)c2C1=O`, for which the inhibition is 10.7%. The figure for `CC(C)Oc1ccc(C(=O)NC2=NCCS2)cc1` is 6.37%; for `Cc1cccc(NC(=O)CSc2nnnn2-c2cccnc2)c1` it is 4.2%.
